The results in this text go back to PubChem BioAssay (EPA / NIEHS).

What is called AC50 is the concentration giving half of the maximal activity seen.

Read-out in test [1]: Intercellular Adhesion Molecule 1 (ICAM1), ICAM1 (gene 3383)
Description: BSK_3C_ICAM1: BioMAP Diversity Plus: 3C Assay for Intercellular Adhesion Molecule 1 (ICAM1) Biomarker Activity (AID 2283003; active means hit-call score of the fitted dose curve at least 0.9, where 1 is the maximum; inactive means score below 0.9). As to conditions: primary human endothelial cells (HUVEC); actives raise or lower the signal. An outline of the steps: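 Primary human umbilical vein endothelial cells in the BioMAP 3C system were exposed to chemicals for 24 h, then ICAM-1 was quantified by ELISA. Activity was fitted bidirectionally against the DMSO negative control baseline.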

The target in test [2] is human Retinoic Acid Receptor beta (RARb), RARB (gene 5915) (UniProt P10826). Description: ATG_RARb_TRANS: Attagene TRANS-FACTORIAL HepG2 Assay for human Retinoic Acid Receptor beta (AID 2283004). The method in brief: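 Induction of reporter mRNA from a chimeric RARb-Gal4 construct was measured by RT-PCR, FAM labelling, HpaI digestion and capillary electrophoresis. Measurements followed 24 h compound treatment of transiently transfected human HepG2 liver cells, with DMSO as baseline.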

Test [3] has as its target Retinoic acid receptor alpha (Homo sapiens) (UniProt P10276). Briefly: ATG_RARa_TRANS: Attagene TRANS-FACTORIAL HepG2 Assay for human Retinoic Acid Receptor alpha (RARa) (AID 2283005). The method in brief: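 Reporter transcripts, measured by RT-PCR with fluorescent labeling and capillary electrophoresis after 24 h dosing, reflect activity of an exogenous human RARa–GAL4 fusion in transiently transfected HepG2. Fitted for increase relative to DMSO.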

Test [4] in a line: BSK_3C_Proliferation: Cell Proliferation Assessment in the BioMAP Diversity Plus: 3C Assay (AID 2283006; active means hit-call score of the fitted dose curve at least 0.9, where 1 is the maximum; inactive means score below 0.9). The settings on record: primary human endothelial cells (HUVEC). An outline of the steps: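 Human umbilical vein endothelial cells were grown sub-confluent and exposed to chemical for 48 h, then fixed with 10% TCA and stained with 0.1% sulforhodamine B; absorbance at 560 nm gave relative cell number, fitted bidirectionally against DMSO baseline.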

For test [5], the target named is Peroxisome proliferator-activated receptor gamma (Homo sapiens) (UniProt P37231). Briefly: ATG_PPARg_TRANS: Attagene TRANS-FACTORIAL HepG2 Assay for human Peroxisome Proliferator-activated Receptor-gamma (PPARg) (AID 2283007). An outline of the steps:
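HepG2 cells transiently transfected with multiplexed GAL4-UAS reporter units and exogenous chimeric NR-Gal4 proteins; reporter mRNA quantified after 24 h compound exposure by RT-PCR, fluorescent labelling, HpaI digestion and capillary electrophoresis; gain-of-signal fitted versus DMSO baseline.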

In test [6] the target is Nuclear receptor subfamily 1 group I member 2 (Homo sapiens) (UniProt O75469). Description: ATG_PXR_TRANS: Attagene TRANS-FACTORIAL HepG2 Assay for human Pregnane X Receptor (PXR) (AID 2283008). The method in brief:
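Read-out is fluorescence of labelled reporter cDNA fragments separated by capillary electrophoresis after RT-PCR and HpaI digestion. Source: HepG2 cells carrying PXR-GAL4/UAS reporter constructs, treated 24 h; activity fitted upward relative to DMSO.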

In test [7] the target is human Retinoic Acid Receptor gamma (RARg), RARG (gene 5916) (UniProt P13631). Description: ATG_RARg_TRANS: Attagene TRANS-FACTORIAL HepG2 Assay for human Retinoic Acid Receptor gamma (RARg) (AID 2283009). An outline of the steps:
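HepG2 cells transiently transfected with multiplexed reporter units expressing chimeric RARg-GAL4 and GAL4-UAS-driven reporters; 24 h compound exposure. Reporter mRNA quantified by RT-PCR with fluorescent labelling and capillary electrophoresis; gain-of-signal fitted relative to DMSO baseline.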

Test [8] deals with human RAR-related Orphan Receptor beta (RORb), RORB (gene 6096) (UniProt Q92753). Briefly: ATG_RORb_TRANS: Attagene TRANS-FACTORIAL HepG2 Assay for human RAR-related Orphan Receptor beta (RORb) (AID 2283010). The method in brief:
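HepG2 cells were transiently transfected with multiplexed GAL4-UAS reporter units expressing chimeric nuclear receptor–GAL4 proteins, then dosed for 24 h. Reporter mRNA was quantified by RT-PCR with fluorescent labelling and capillary electrophoresis; gain of signal was fitted relative to DMSO.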

For test [9], the target named is human RAR-related Orphan Receptor gamma (RORg), RORC (gene 6097) (UniProt P51449). Description: ATG_RORg_TRANS: Attagene TRANS-FACTORIAL HepG2 Assay for human RAR-related Orphan Receptor gamma (RORg) (AID 2283011). The method in brief:
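Reporter transcripts from a transfected RORg-GAL4 chimera in HepG2 cells were quantified 24 h after dosing by RT-PCR, 6-FAM labelling, HpaI digestion and capillary electrophoresis; increases over DMSO baseline were fitted.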

In test [10] the target is Retinoic acid receptor RXR-alpha (Homo sapiens) (UniProt P19793). Briefly: ATG_RXRa_TRANS: Attagene TRANS-FACTORIAL HepG2 Assay for human Retinoid X Receptor alpha (RXRa) (AID 2283012). An outline of the steps: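 HepG2 cells transiently transfected with multiplexed GAL4-UAS reporter units and chimeric NR-GAL4 fusions, dosed 24 h. Reporter mRNA measured by RT-PCR, FAM labelling, HpaI digestion and capillary electrophoresis; gain-of-signal fitted relative to DMSO baseline.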

The target of test [11] is human Retinoid X Receptor beta (RXRb), RXRB (gene 6257) (UniProt P28702). Briefly: ATG_RXRb_TRANS: Attagene TRANS-FACTORIAL HepG2 Assay for human Retinoid X Receptor beta (RXRb) (AID 2283013). An outline of the steps: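 HepG2 cells transiently transfected with multiplexed reporter units driven by GAL4-UAS and exogenous chimeric NR-Gal4 proteins; treated 24 h. Reporter mRNA measured by RT-PCR, 6-FAM labelling and capillary electrophoresis; gain-of-signal fitted versus DMSO baseline.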

The target of test [12] is human Thyroid Receptor alpha (THRa1), THRA (gene 7067) (UniProt P10827). Briefly: ATG_THRa1_TRANS: Attagene TRANS-FACTORIAL HepG2 Assay for human Thyroid Receptor alpha (THRa1) (AID 2283014). The method in brief:
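Transcripts from GAL4-UAS-driven reporters, measured after 24 h compound exposure by RT-PCR plus capillary electrophoresis of 6-FAM-labeled fragments, were fitted for gain of signal relative to DMSO. Cells: transiently transfected HepG2 expressing NR-Gal4 chimeras.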

Read-out in test [13]: E-selectin (Homo sapiens) (UniProt P16581)
Briefly: BSK_3C_Eselectin: BioMAP Diversity Plus: 3C Assay for Eselectin Biomarker Activity (AID 2283015; active means hit-call score of the fitted dose curve at least 0.9, where 1 is the maximum; inactive means score below 0.9;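 further: cell surface E-selectin protein quantified by ELISA 24 h after dosing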). The settings on record: primary human endothelial cells (HUVEC); actives raise or lower the signal. An outline of the steps: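 E-selectin ELISA readout, fitted bidirectionally relative to DMSO, taken 24 h post-dosing in HUVEC cultures of the 3C system. Overt cytotoxicity tracked with sulforhodamine B staining of parallel wells.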

Read-out in test [14]: Interleukin-1 alpha (IL1a), IL1A (gene 3552)
Description: BSK_BE3C_IL1a: BioMAP Diversity Plus: BE3C Assay for Interleukin-1 alpha (IL1a) Biomarker Activity (AID 2283016; active means hit-call score of the fitted dose curve at least 0.9, where 1 is the maximum; inactive means score below 0.9). The settings on record: primary human bronchial epithelial cells; actives raise or lower the signal. The method in brief:
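Human primary bronchial epithelial cells (BE3C system) were dosed with compound and IL-1a measured by ELISA 24 h later. Activity was fitted bidirectionally against DMSO baseline; cytotoxicity was tracked in parallel cultures by SRB total-protein staining.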

Read-out in test [15]: Monocyte Chemoattractant Protein-1 (MCP1), CCL2 (gene 6347)
Description: BSK_3C_MCP1: BioMAP Diversity Plus: 3C Assay for Monocyte Chemoattractant Protein-1 (MCP1) Biomarker Activity (AID 2283017; active means hit-call score of the fitted dose curve at least 0.9, where 1 is the maximum; inactive means score below 0.9). The settings on record: primary human endothelial cells (HUVEC); actives raise or lower the signal. The method in brief:
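MCP-1 was measured by ELISA 24 h after dosing in primary HUVEC 3C cultures and fitted in both directions relative to DMSO; cytotoxicity was checked by SRB total-protein staining in parallel wells.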

Read-out in test [16]: Monocyte Chemoattractant Protein-1 (MCP1), CCL2 (gene 6347)
Briefly: BSK_4H_MCP1: BioMAP Diversity Plus: 4H Assay for Monocyte Chemoattractant Protein-1 (MCP1) Biomarker Activity (AID 2283018; active means hit-call score of the fitted dose curve at least 0.9, where 1 is the maximum; inactive means score below 0.9). As to conditions: primary human endothelial cells (HUVEC); actives raise or lower the signal. An outline of the steps: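 Human umbilical vein endothelial cells (4H system) dosed with chemical; MCP-1 measured by ELISA 24 h after dosing. Bidirectional curve fitting against DMSO negative control as baseline; parallel SRB total-protein staining tracks overt cytotoxicity.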

Read-out in test [17]: Human Leukocyte Antigen - DR isotype (HLADR), HLA-DRA (gene 3122)
Briefly: BSK_3C_HLADR: BioMAP Diversity Plus: 3C Assay for Human Leukocyte Antigen - DR isotype (HLADR) Biomarker Activity (AID 2283019; active means hit-call score of the fitted dose curve at least 0.9, where 1 is the maximum; inactive means score below 0.9;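 further: ELISA of cell-surface HLA-DR on HUVEC 24 h after dosing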). The settings on record: primary human endothelial cells (HUVEC); actives raise or lower the signal. The method in brief: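 Bidirectional fitting against DMSO was applied to the HLA-DR ELISA signal from human umbilical vein endothelial cells, 24 h post-dose. Cytotoxicity came from parallel SRB total-protein staining; 3C proliferation was counted by SRB at 48 h.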

Read-out in test [18]: Interleukin-8 (IL8), CXCL8 (gene 3576)
Briefly: BSK_3C_IL8: BioMAP Diversity Plus: 3C Assay for Interleukin-8 (IL8) Biomarker Activity (AID 2283020; active means hit-call score of the fitted dose curve at least 0.9, where 1 is the maximum; inactive means score below 0.9). The settings on record: primary human endothelial cells (HUVEC); actives raise or lower the signal. The method in brief:
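Primary human umbilical vein endothelial cells (3C system) were exposed to test chemical for 24 h, then IL-8 was quantified by ELISA. Responses were fitted bidirectionally against DMSO vehicle as baseline.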

Read-out in test [19]: Monokine induced gamma interferon (MIG), CXCL9 (gene 4283)
Briefly: BSK_3C_MIG: BioMAP Diversity Plus: 3C Assay for Monokine induced gamma interferon (MIG) Biomarker Activity (AID 2283021; active means hit-call score of the fitted dose curve at least 0.9, where 1 is the maximum; inactive means score below 0.9). The settings on record: primary human endothelial cells (HUVEC); actives raise or lower the signal. An outline of the steps: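 Primary human umbilical vein endothelial cells in the 3C system were exposed to chemical for 24 h, after which MIG was quantified by ELISA. Activity was fitted bidirectionally against DMSO as negative control and baseline.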

The target of test [20] is human Vitamin D Receptor (VDR), VDR (gene 7421) (UniProt P11473). Description: ATG_VDR_TRANS: Attagene TRANS-FACTORIAL HepG2 Assay for human Vitamin D Receptor (VDR) (AID 2283022). The method in brief: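 Transactivation by an exogenous VDR-Gal4 chimera in transiently transfected HepG2 cells was measured as reporter transcript level 24 hours after chemical treatment. RT-PCR products were analysed by capillary electrophoresis and fitted in the positive direction relative to DMSO.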

Each structure is given as a SMILES string. Inconclusive results are not listed. Activity calls are given as the source filed them. How the source made its calls, unless noted: active means hit-call score of the fitted dose curve at least 0.9, where 1 is the maximum; inconclusive means response in the unintended direction; inactive means score below 0.9.

human Retinoid X Receptor beta (RXRb), RXRB (gene 6257), sequence (P28702 whole entry, looked up, the tested form may be a part): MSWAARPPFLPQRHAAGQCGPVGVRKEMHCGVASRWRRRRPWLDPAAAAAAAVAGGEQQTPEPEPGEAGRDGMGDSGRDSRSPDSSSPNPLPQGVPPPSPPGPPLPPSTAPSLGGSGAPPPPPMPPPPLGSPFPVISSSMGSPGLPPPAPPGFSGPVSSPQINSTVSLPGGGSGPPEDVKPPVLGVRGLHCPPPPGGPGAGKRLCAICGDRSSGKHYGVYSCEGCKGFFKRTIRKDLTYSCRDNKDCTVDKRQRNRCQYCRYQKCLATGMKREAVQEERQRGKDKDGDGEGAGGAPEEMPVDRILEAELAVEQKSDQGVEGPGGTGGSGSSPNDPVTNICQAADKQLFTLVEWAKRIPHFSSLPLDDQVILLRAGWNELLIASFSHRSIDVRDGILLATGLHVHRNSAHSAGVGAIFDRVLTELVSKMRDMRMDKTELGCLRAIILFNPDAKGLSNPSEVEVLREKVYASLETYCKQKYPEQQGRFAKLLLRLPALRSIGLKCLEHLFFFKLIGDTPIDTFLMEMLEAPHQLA
Retinoic acid receptor alpha (Homo sapiens), sequence (P10276 whole entry, looked up, the tested form may be a part): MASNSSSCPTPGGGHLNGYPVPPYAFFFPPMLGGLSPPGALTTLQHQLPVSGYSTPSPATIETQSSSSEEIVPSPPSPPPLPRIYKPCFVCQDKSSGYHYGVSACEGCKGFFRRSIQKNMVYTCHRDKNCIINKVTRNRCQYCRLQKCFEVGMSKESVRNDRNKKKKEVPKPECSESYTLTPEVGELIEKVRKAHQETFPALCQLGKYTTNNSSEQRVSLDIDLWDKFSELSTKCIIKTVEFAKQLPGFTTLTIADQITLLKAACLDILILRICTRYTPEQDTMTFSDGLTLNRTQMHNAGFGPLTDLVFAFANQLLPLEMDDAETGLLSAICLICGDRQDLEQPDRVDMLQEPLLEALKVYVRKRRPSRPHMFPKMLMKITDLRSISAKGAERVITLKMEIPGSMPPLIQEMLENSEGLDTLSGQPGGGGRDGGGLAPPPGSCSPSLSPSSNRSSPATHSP
Peroxisome proliferator-activated receptor gamma (Homo sapiens), sequence (P37231 whole entry, looked up, the tested form may be a part): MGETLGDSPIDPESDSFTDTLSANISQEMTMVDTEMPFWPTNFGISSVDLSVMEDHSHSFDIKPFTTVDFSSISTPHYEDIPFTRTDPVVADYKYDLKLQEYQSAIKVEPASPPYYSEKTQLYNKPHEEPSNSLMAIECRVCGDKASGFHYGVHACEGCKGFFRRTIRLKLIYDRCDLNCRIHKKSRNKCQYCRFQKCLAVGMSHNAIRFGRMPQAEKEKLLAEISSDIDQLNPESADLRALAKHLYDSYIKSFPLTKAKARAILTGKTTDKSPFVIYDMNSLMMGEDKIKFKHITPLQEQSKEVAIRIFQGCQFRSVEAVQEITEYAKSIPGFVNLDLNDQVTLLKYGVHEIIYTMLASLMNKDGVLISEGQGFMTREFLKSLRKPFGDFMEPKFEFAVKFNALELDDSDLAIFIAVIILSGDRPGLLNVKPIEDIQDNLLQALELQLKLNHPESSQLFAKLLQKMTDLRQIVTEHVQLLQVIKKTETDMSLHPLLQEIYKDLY
human RAR-related Orphan Receptor beta (RORb), RORB (gene 6096), sequence (Q92753 whole entry, looked up, the tested form may be a part): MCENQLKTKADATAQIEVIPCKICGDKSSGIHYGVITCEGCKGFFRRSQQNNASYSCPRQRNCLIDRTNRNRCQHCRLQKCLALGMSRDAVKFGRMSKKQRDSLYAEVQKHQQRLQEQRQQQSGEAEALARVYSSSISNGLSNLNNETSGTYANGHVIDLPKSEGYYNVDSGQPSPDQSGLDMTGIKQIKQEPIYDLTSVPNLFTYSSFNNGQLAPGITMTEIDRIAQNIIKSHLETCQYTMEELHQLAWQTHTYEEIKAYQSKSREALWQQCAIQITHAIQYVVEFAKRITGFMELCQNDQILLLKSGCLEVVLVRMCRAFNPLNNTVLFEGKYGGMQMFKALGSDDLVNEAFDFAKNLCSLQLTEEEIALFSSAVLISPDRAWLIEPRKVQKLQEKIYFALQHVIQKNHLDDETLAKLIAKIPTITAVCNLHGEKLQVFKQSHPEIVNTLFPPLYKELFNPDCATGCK
Retinoic acid receptor RXR-alpha (Homo sapiens), sequence (P19793 whole entry, looked up, the tested form may be a part): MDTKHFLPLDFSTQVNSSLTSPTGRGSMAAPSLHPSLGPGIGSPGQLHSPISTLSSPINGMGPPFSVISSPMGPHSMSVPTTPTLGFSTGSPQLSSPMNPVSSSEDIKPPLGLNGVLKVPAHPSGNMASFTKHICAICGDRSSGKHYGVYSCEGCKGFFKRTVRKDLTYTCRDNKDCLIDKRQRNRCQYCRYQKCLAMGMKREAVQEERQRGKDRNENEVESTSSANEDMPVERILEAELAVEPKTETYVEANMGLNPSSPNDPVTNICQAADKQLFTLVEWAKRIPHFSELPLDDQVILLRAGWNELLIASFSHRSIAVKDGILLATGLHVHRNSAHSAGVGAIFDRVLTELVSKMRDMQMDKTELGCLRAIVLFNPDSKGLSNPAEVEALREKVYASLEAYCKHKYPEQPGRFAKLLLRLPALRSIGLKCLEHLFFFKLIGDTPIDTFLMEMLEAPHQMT
Nuclear receptor subfamily 1 group I member 2 (Homo sapiens), sequence (O75469 whole entry, looked up, the tested form may be a part): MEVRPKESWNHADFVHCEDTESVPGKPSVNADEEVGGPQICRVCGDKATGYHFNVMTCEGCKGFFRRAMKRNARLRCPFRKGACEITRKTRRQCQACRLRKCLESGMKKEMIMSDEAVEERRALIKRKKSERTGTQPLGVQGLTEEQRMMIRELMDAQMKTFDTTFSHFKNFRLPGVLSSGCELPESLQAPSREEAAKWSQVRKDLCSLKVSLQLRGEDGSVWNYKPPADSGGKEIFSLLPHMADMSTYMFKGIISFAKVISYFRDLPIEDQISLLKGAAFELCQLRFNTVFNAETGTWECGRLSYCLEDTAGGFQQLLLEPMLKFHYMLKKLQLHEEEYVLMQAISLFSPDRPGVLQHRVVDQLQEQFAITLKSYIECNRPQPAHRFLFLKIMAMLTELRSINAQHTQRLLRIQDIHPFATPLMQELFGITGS
human Retinoic Acid Receptor beta (RARb), RARB (gene 5915), sequence (P10826 whole entry, looked up, the tested form may be a part): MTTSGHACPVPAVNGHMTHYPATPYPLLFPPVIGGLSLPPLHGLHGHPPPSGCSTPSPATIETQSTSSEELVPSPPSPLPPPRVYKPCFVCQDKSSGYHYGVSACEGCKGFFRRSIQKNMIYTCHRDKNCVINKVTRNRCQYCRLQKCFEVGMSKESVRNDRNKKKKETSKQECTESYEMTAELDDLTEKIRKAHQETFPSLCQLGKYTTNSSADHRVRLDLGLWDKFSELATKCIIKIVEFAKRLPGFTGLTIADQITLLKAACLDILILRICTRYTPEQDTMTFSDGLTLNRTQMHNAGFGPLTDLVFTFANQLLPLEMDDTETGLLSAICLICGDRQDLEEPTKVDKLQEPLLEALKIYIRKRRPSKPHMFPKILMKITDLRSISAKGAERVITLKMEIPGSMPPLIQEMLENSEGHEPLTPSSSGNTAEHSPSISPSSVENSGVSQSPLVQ
E-selectin (Homo sapiens), sequence (P16581 whole entry, looked up): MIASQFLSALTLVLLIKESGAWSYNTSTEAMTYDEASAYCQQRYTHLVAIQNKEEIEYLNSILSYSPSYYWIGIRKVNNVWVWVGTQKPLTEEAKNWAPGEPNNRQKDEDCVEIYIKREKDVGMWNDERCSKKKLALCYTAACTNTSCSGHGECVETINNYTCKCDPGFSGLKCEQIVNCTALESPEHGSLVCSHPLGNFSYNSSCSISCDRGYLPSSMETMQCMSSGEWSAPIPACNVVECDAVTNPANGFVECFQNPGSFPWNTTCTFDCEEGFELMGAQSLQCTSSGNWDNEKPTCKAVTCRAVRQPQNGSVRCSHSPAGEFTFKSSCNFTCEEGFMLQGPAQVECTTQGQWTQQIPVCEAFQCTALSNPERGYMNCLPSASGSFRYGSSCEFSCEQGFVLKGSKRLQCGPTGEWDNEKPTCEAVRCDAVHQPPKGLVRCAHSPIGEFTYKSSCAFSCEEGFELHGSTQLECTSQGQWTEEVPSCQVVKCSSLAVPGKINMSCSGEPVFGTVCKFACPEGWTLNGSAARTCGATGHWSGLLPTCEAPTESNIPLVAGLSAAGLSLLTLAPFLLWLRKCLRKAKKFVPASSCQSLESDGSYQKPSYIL
human Retinoic Acid Receptor gamma (RARg), RARG (gene 5916), sequence (P13631 whole entry, looked up, the tested form may be a part): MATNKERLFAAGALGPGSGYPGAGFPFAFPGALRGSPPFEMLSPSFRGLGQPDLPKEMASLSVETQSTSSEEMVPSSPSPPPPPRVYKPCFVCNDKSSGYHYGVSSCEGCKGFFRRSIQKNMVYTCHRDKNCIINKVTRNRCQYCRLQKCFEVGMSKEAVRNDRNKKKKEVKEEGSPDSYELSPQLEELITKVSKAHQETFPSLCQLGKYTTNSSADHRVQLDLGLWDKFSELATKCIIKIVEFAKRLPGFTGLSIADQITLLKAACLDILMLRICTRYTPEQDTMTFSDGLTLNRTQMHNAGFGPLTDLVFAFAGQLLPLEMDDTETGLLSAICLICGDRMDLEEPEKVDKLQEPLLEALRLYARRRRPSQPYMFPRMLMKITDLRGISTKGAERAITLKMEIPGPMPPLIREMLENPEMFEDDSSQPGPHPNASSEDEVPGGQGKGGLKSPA
human Thyroid Receptor alpha (THRa1), THRA (gene 7067), sequence (P10827 whole entry, looked up, the tested form may be a part): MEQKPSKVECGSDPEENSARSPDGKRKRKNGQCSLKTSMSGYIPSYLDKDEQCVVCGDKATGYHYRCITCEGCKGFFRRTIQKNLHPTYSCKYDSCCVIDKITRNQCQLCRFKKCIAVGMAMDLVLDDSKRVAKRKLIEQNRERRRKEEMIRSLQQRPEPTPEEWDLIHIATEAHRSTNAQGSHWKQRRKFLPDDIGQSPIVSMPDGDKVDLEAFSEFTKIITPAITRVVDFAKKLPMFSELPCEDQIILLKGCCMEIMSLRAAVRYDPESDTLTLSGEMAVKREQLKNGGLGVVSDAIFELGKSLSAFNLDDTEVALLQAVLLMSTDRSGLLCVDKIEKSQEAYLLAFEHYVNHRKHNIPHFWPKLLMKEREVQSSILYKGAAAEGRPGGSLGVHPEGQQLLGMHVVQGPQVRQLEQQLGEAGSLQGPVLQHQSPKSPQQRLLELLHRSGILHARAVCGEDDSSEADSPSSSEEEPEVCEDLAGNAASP

Turning to `Nc1c(Oc2ccccc2)cc(O)c2c1C(=O)c1ccccc1C2=O`, the outcome in test [1], in test [2], in test [3], in [4], in test [7] and in [8] was inactive. The result in test [9], in [10], in [12], in test [13], in test [14] and in test [15] was inactive. The outcome in test [16], in test [17], in test [18], in [19] and in test [20] was inactive. The AC50 in test [5] was 6.44 µM (active); in test [6], 3.13 µM (active); in [11] it was 17.4 µM (active).

On to `CCCCCCCCCCCCc1cccc(S(=O)(=O)O)c1`, for which the outcome in test [1], in test [2], in [4], in [6], in test [7] and in test [13] was inactive. In addition, the outcome in test [16], in test [17] and in [19] was inactive. Further, the AC50 in [11] was 30 µM (active); in test [14] it was 27.2 µM (active).

Turning to `Nc1ccc(N)cc1`, the result in test [1], in test [3], in test [4], in [5], in [7] and in test [8] was inactive. The result in [9], in test [10], in [12], in test [13], in [14] and in [15] was inactive. The outcome in test [16], in test [17], in test [18] and in [19] was inactive.

As for `NC(=O)CCl`, the result in test [1], in [2], in test [3], in test [4], in [5] and in test [6] was inactive. The compound was called inactive in [7], in [8], in [9], in [10], in test [11] and in test [12]. Moreover, the outcome in test [13], in [14], in [16], in test [17], in [18] and in test [19] was inactive.
